Consider 14 molecules from PubChem BioAssay.

The structures appear in SMILES notation. Activity calls are given as the source filed them.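 How the source made its calls, unless noted: active means inhibition at or above 50% at 10 µM; inactive means inhibition below 50%.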

A short description of assay [1]: inhibitors of TNFa-induced NFkB p65 translocation, primary screen, imaging, HUVEC, MLSMR starter and 10KST1 sets (AID 438;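 active means inhibition above 20% together with a positive visual image hit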;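 further: compound added about 3h40 before a 20 min TNFalpha stimulation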;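 on inhibition: signal is the nuclear over cytoplasmic p65 intensity ratio per well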). The following applies: HUVEC TNFa-induced p65 nuclear translocation; cell count: measured here: nuclei count (cytotoxicity indicator), at 2.08 µM; inhibition: at 2 µM, stronger effect = higher value, 0% TNFa-plus-vehicle, 100% no-TNFa wells.
The nature of assay [2]: inhibitors of mutant huntingtin aggregation, primary screen, imaging, exon1htt(103Q)mCFP cells, high-content imaging (AID 483;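 active means visual image review flags a hit and inhibition of aggregation exceeds 20%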;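 further: compound exposure lasted 3 days before fixation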;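 on nuclei count: percent of the per-plate median nuclei count of sample wells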). The following applies: exon1htt(103Q)mCFP cell line, aggregate imaging, at 2 µM; inhibition of aggregation: stronger effect = higher value; nuclei count: measured here: cell count, toxicity.
A short description of assay [3]: inhibitors of E-selectin induction by TNFa, primary screen, imaging, HUVEC, immunofluorescence, MLSMR starter and 10KST1 sets (AID 487;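 active means visually confirmed hit in the image check and inhibition above 20%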;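 on inhibition: signal is fraction of cell area covered by stained E-selectin grains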;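 on nuclei count: 100% = median nuclei count of all wells on the same plate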). The following applies: HUVEC TNFalpha-induced E-selectin immunofluorescence imaging, at 2 µM; inhibition: stronger effect = higher value; nuclei count: measured here: cell number, toxicity.
Assay [4] concerns the target Voltage-gated potassium channel subunit beta-2 (Rattus norvegicus) (UniProt P62483). In words: KvBeta enzyme negative modulators, primary screen, biochemical, NADPH fluorescence (AID 622;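 active means fluorescence slope higher than the sample average by over 3 SD, cut at about -0.22 in these data, passing the limit was not always enough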;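 further: slope of raw intensity against log time taken from 70 to 1610 s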). The following applies: recombinant KvBeta, 4-cyanobenzaldehyde reduction, at 10 µM, stronger effect = higher value.
For assay [5] the target is unchanged. In words: KvBeta positive modulators, primary screen, biochemical, NADPH fluorescence (AID 623;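 active means NADPH fluorescence slope more negative than the mean of all samples by about 3 SD, 99.7% confidence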;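 further: fluorescence intensity change per second fitted from 20 to 320 s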). The following applies: Recombinant KvBeta, NADPH fluorescence decrease slope, 10 min; at 10 µM; stronger effect = lower value.
In assay [6] the target is Alpha-2C adrenergic receptor (Homo sapiens) (UniProt P18825). In words: modulators of alpha2C/GIRK thallium flux, primary screen, cell-based, HEK293 alpha2C/GIRK1/2 (AID 624;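 active means fluorescence slope after compound addition differing from the mean of all screened samples at 99.7% confidence, in either direction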;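 further: slope of fluorescence ratio to pre-addition baseline per second over 15 to 24 s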). The following applies: thallium flux BTC fluorescence, at 10 µM, actives lie on both sides.
Chain of Alpha-2C adrenergic receptor (Homo sapiens) (P18825 whole entry, looked up): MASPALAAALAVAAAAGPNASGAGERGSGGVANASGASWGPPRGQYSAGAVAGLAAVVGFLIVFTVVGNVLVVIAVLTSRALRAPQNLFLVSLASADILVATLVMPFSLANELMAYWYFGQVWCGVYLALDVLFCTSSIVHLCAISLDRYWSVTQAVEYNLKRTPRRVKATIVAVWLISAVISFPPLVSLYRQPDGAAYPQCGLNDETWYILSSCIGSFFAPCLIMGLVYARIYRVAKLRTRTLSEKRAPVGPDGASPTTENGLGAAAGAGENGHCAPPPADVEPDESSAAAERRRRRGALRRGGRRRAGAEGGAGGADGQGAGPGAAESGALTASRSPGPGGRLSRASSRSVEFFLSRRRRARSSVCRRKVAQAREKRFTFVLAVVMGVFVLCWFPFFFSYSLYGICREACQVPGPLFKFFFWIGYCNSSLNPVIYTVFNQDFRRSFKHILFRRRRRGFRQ
Assay [7] is described as follows: inhibitors of Sendai virus-induced IRF3 signaling, primary screen, TLR/RLR signaling modifier project, cell-based, Sendai virus stimulus, luciferase, 10K MLSCN set (AID 602276).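 Further: firefly luciferase from ISG56 promoter only with Renilla not read in this screen; 0% = Sendai virus plus DMSO and 100% = medium plus DMSO without virus.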 The following applies: HEK293 RL24 IRF3 luciferase reporter, at 10 µM, stronger effect = higher value. In general terms: In a reporter assay the amount or activity of a reporter protein is the signal.

Assay [8] can be described thus: inhibitors of poly I:C-induced TLR3 signaling, primary screen, cell-based, poly I:C stimulus, luciferase, 10K MLSCN set (AID 602277;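 active means inhibition of the reporter signal at or above 50%; inactive means inhibition below 50%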). The following applies: HEK293-TLR3 RL24 IRF3 luciferase reporter, at 10 µM, stronger effect = higher value.

Chain of Voltage-gated potassium channel subunit beta-2 (Rattus norvegicus) (P62483 whole entry, looked up): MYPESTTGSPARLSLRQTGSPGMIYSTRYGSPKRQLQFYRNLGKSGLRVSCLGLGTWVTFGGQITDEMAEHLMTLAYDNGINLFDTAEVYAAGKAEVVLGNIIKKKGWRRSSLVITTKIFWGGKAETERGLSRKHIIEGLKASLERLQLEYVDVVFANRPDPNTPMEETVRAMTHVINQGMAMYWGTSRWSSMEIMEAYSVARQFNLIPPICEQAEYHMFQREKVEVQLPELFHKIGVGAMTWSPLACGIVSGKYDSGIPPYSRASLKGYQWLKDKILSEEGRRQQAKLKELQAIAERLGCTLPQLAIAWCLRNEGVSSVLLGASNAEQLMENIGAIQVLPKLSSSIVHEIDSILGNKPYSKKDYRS

Regarding `Cc1cc(C)c(NC(=O)CSc2nc3c(c(=O)n2C)SC(C)C3)c(C)c1` (centres undefined), the cell count in assay [1] was 700. Moreover, the inhibition (in general, the change of the read-out against control, counted positive when it falls) in assay [1] was 2.9% (inactive); in assay [3], -22% (inactive); in assay [7], -19.3% (inactive); in assay [8], -13.4% (inactive). For the same molecule, the inhibition of aggregation in assay [2] is -5.9% (inactive). For the same molecule, the nuclei count in assay [2] amounted to 102%; in assay [3] it was 120%. Besides, the fluorescence slope in assay [4] was -0.565 (inactive). Moreover, in assay [5], the NADPH fluorescence slope is -3.2e-05 (inactive). Further, in assay [6], the slope is 0.00653 (inactive).

Take `CCC(=O)Nc1cc(C(=O)NCC2CCCN2CC)c(OC)cc1N(C)C` (centres undefined): the cell count in assay [1] turned out to be 448. In addition, the inhibition is -0.5% (inactive) in assay [1], -37.7% (inactive) in assay [3], 0.262% (inactive) in assay [7] and 6.05% (inactive) in assay [8]. Further, the inhibition of aggregation in assay [2] was -23.1% (inactive). Besides, the nuclei count in assay [2] turned out to be 98.8%; in assay [3] it was 104%. For the same molecule, the fluorescence slope in assay [4] is -0.525 (inactive). Besides, the NADPH fluorescence slope in assay [5] is 1.6e-05 (inactive). Moreover, the slope in assay [6] was 0.00562 (inactive).

As to `O=c1[nH]c(Nc2ccccc2)cc2ccccc12`, the cell count in assay [1] is 526. For the same molecule, the inhibition in assay [1] was -14.6% (inactive); in assay [3] it was -33.7% (inactive); in assay [7] it was 7.19% (inactive); in assay [8], 7.53% (inactive). In addition, in assay [2], the inhibition of aggregation is -7.1% (inactive). Also, the nuclei count came to 101% in assay [2] and 96.7% in assay [3]. Moreover, in assay [4], the fluorescence slope was -0.132 (inactive). Also, in assay [5], the NADPH fluorescence slope is 1.3e-05 (inactive). The slope in assay [6] was 0.00342 (inactive).

For `CCCC(=O)n1nc(-c2ccc(OC)cc2)nc1N`, the cell count in assay [1] amounted to 239. Also, the inhibition in assay [1] is -3.7% (inactive); in assay [3] it was -20.1% (inactive); in assay [7] it was 12.9% (inactive); in assay [8], 14.6% (inactive). In addition, the inhibition of aggregation in assay [2] is 17.1% (inactive). For the same molecule, the nuclei count in assay [2] worked out at 80%; in assay [3], 77%. Also, in assay [4], the fluorescence slope is -0.483 (inactive). Further, the NADPH fluorescence slope in assay [5] was -4.3e-05 (inactive). The slope in assay [6] is 0.00574 (inactive).

For the molecule `O=C(CSc1ncn[nH]1)c1ccco1`, the cell count in assay [1] is 746. Also, the inhibition in assay [1] is -13.5% (inactive); in assay [3] it was 13.2% (inactive); in assay [7], 18.7% (inactive); in assay [8], 26.5% (inactive). Moreover, in assay [2], the inhibition of aggregation is -3.4% (inactive). The nuclei count in assay [2] is 112%; in assay [3], 119%. The fluorescence slope in assay [4] was -0.453 (inactive). The NADPH fluorescence slope in assay [5] is -9.5e-06 (inactive). Besides, the slope in assay [6] was 0.00556 (inactive).

On to `Cc1ccc(NC(=O)CCC(=O)OCC(F)(F)C(F)F)cc1`, for which, in assay [1], the cell count is 551. Also, the inhibition is -2.4% (inactive) in assay [1], -2.3% (inactive) in assay [3], 3.35% (inactive) in assay [7] and 35.3% (inactive) in assay [8]. Besides, in assay [2], the inhibition of aggregation was 2% (inactive). For the same molecule, the nuclei count in assay [2] came to 69.2%; in assay [3] it was 91.8%. Besides, the fluorescence slope in assay [4] was -0.454 (inactive). Further, the NADPH fluorescence slope in assay [5] was 6.2e-06 (inactive). The slope in assay [6] was 0.00371 (inactive).

Consider `Oc1ccc(Nc2nc(-c3ccc(O)cc3)cs2)cc1`, for which, in assay [1], the cell count was 277. The inhibition was 15.1% (inactive) in assay [1], -20.5% (inactive) in assay [3], -43% (inactive) in assay [7] and -59.8% (inactive) in assay [8]. Moreover, in assay [2], the inhibition of aggregation is 18.9% (inactive). Moreover, the nuclei count in assay [2] is 71.8%; in assay [3] it was 124%. In addition, the fluorescence slope in assay [4] was -0.429 (inactive). Further, in assay [5], the NADPH fluorescence slope is -4.3e-05 (inactive). For the same molecule, the slope in assay [6] is 0.00332 (inactive).

On to `CCOC(=O)c1sc2nc(SCC#N)n(CCCN3CCCC3=O)c(=O)c2c1C`, for which the cell count in assay [1] was 399. Besides, the inhibition in assay [1] is 3.4% (inactive); in assay [3], 49% (inactive); in assay [7], 4.69% (inactive); in assay [8] it was -8.03% (inactive). Moreover, the inhibition of aggregation in assay [2] is -11.9% (inactive). The results for the nuclei count in assay [2] and in assay [3] were 89.9% and 96.1%, respectively. The fluorescence slope in assay [4] was -0.461 (inactive). For the same molecule, in assay [5], the NADPH fluorescence slope was -6.7e-05 (inactive). The slope in assay [6] was 0.00586 (inactive).

In the case of `Cc1cc(=O)[nH]c(S/C=C/c2ccccc2)n1`, the cell count in assay [1] came out at 427. In addition, the inhibition in assay [1] was -1.8% (inactive); in assay [3] it was 1.2% (inactive); in assay [7] it was -28.9% (inactive); in assay [8], -89.2% (inactive). The inhibition of aggregation in assay [2] was -8.6% (inactive). Besides, the values for the nuclei count in assay [2] and in assay [3] were 103% and 80.7%, respectively. The fluorescence slope in assay [4] was -0.603 (inactive). Besides, in assay [5], the NADPH fluorescence slope was -2e-05 (inactive). Also, in assay [6], the slope is 0.00593 (inactive).

Consider `CCc1nnc(NC(=O)CCC(=O)Nc2ccccc2)s1`, for which the cell count in assay [1] was found to be 554. Also, the inhibition in assay [1] was 7.2% (inactive); in assay [3], 33.2% (inactive); in assay [7], 9.85% (inactive); in assay [8], 2.44% (inactive). Also, the inhibition of aggregation in assay [2] is -10.2% (inactive). Moreover, the nuclei count is 97.2% in assay [2] and 93.4% in assay [3]. In assay [4], the fluorescence slope was -0.384 (inactive). Further, in assay [5], the NADPH fluorescence slope is -6.1e-05 (inactive). The slope in assay [6] is 0.00537 (inactive).

For the molecule `Cc1cccc(C)c1NC(=O)c1cc(S(=O)(=O)N2CCOCC2)ccc1F`, in assay [1], the cell count came to 341. Also, the inhibition in assay [1] was 10.3% (inactive); in assay [3], -213% (inactive); in assay [7], 11.2% (inactive); in assay [8], 26.3% (inactive). For the same molecule, the inhibition of aggregation in assay [2] was -3.7% (inactive). Further, the results for the nuclei count in assay [2] and in assay [3] were 56.5% and 80.9%, respectively. Moreover, in assay [4], the fluorescence slope is -0.302 (inactive). Besides, the NADPH fluorescence slope in assay [5] was -1e-05 (inactive). Further, the slope in assay [6] is 0.00325 (inactive).

`CCCn1c(SCC(=O)NC(C)(C)C)nnc1C(C)C`: the cell count in assay [1] came out at 603. Besides, the inhibition in assay [1] is -6.3% (inactive); in assay [3], 19.4% (inactive); in assay [7] it was 13% (inactive); in assay [8], 23.2% (inactive). Also, in assay [2], the inhibition of aggregation was 6.5% (inactive). In addition, the nuclei count came to 102% in assay [2] and 99.9% in assay [3]. Also, the fluorescence slope in assay [4] was -0.537 (inactive). Besides, the NADPH fluorescence slope in assay [5] was -0.000121 (inactive). The slope in assay [6] is 0.00641 (inactive).

For `COc1ccc(-c2cc(N3CCCC3)n3ncnc3n2)cc1`, in assay [1], the cell count is 640. Besides, the inhibition in assay [1] is 11.9% (inactive); in assay [3], -3.2% (inactive); in assay [7], -11.3% (inactive); in assay [8], -11.7% (inactive). For the same molecule, in assay [2], the inhibition of aggregation was 7.3% (inactive). Moreover, the nuclei count in assay [2] came out at 118%; in assay [3], 102%. The fluorescence slope in assay [4] was -0.473 (inactive). Moreover, in assay [5], the NADPH fluorescence slope is -2.2e-05 (inactive). Also, in assay [6], the slope was 0.00575 (inactive).

In the case of `COc1ccc(C(=O)c2coc3ccc(O)c(CN4CCCCC4)c23)cc1`, the cell count in assay [1] worked out at 828. Also, the inhibition in assay [1] was -6.8% (inactive); in assay [3] it was -25.2% (inactive); in assay [7], -9.24% (inactive); in assay [8], -15.8% (inactive). The inhibition of aggregation in assay [2] was -9.1% (inactive). For the same molecule, the nuclei count in assay [2] was determined as 108%; in assay [3] it was 112%. The fluorescence slope in assay [4] is -0.597 (inactive). For the same molecule, the NADPH fluorescence slope in assay [5] is -1.2e-05 (inactive). For the same molecule, the slope in assay [6] was 0.00458 (inactive).
